Bioassay records as filed in PubChem.
HT1080-NT tox – kills 2HG-producing HT-1080-NT fibrosarcoma cells | HT-1080-NT fibrosarcoma viability, CellTiter-Glo ATP luminescence, 48 h | Potency, µM (doses to about 46.1 µM), inactives show at the top dose activity, negative = less viability, hits mostly cytotoxic | hit rate 1.6% among 360,000 | AID 686970;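 further: NT is the 2HG producing partner of a matched IDH1 knockdown line; potency means the concentration at half of the fitted maximal effect; 0% = DMSO-treated cells and -100% = media-only wells without cells; nearly all actives have a fitted effect of over 55% in size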
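Fibrosarcoma NT cells, 750 per well in 5% FBS RPMI, were exposed to compound for 48 hours. Viability: CellTiter-Glo luminescence.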
HepG2 tox – kills HepG2 cells in TGF-b inhibitor counter-screen. HepG2 CAGA-GFP viability, ATP luminescence, 18 h. AID 588856. Potency, µM (titrated, usually from 46.1 µM), for inactives: at the highest dose activity change, negative = cytotoxicity, most hits filed as cytotoxic. hit rate 0.76% among 410,000; further: potency means the concentration at half of the fitted maximal effect
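CellTiter-Glo luminescence gave cytotoxicity after 18 hours at 37 degrees C. The cells were HepG2 CAGA-GFP in 1% FBS DMEM, stimulated with 500 pg/mL TGF-beta after compound addition. %Activity was normalised to no-cell wells (complete cell-killing) and DMSO (no toxicity), and curves were fitted and classified.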
IL1B secr inh – inflammasome signaling inhibition, IL-1 beta readout | THP-1 LPS/ATP IL-1B secretion, AlphaLISA, 16 h; stronger effect = lower value | activity change, % at 57.5 µM | hit rate 4.7% among 360,000 | AID 743279; in the data active means activity change below about -50%; inconclusive means mostly about -30% to -49%; further: on the % scale 0 is the no-effect control and ±100 the full control effect
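Secreted IL-1B measured by AlphaLISA bead assay after 16 h compound exposure of THP-1 cells; compounds (final up to 57.5 uM) added 1 h before LPS (250 ng/mL) and ATP (1.25 mM) stimulation; lower signal means less secretion.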
HT1080 IDH1KD tx – kills HT-1080 cells with IDH1 knockdown | HT-1080 IDH1 knockdown viability, ATP luminescence, 48 h | Potency, µM (series often up to 46.1 µM), for the others: at the top dose activity, negative = toxicity, hits mostly cytotoxic | hit rate 2% among 360,000 | AID 686971;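 further: potency means the concentration at half of the fitted maximal effect; 0% = DMSO wells and -100% = cell-free medium wells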
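Cytotoxicity counter-line: IDH1KD HT-1080, 48 h, CellTiter-Glo. Curves classed by r2, magnitude and activity.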
Giardia killer – Giardia lamblia killing | Giardia lamblia trophozoite viability | hit rate 0.15% among 340,000 | activity change, % at 7.66 µM, hits read low; in the data active means activity change below about -80%; inconclusive means between about -30% and that limit;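 further: parasites exposed to compound for two days anaerobically before the ATP read; on the % scale 0 is the no-effect control and ±100 the full control effect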
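Killing of trophozoites was scored by loss of ATP luminescence after a 48 hrs anaerobic exposure to compounds at 37 deg C, using 100 cells per well.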
TGFb SMAD3 inh – blocks TGF-b signaling. HepG2 CAGA-GFP TGF-b/SMAD3 reporter, GFP fluorescence, 18 h; TGF-beta stimulated, 500 pg/mL final. Potency, µM (doses to about 46.1 µM), without a hit: top-dose activity, negative = inhibition, usual class: inhibitors. hit rate 1.2% among 410,000; further: potency means the concentration at half of the fitted maximal effect; on the % scale 0 is the no-effect control and ±100 the full control effect; nearly all actives have a fitted effect of over 65% in size
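Cell-based qHTS in HEPG2 carrying a CAGA-GFP Smad reporter; compounds added before 500 pg/mL final TGF-beta, 18 h incubation at 37 degrees C, GFP fluorescence quantified per cell by imaging cytometry.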
Active calls of the source: *; ? = inconclusive; / = no result given; [ ] = remark or other dose. Rows were chosen to be rich in hits. Some 6.5% of all compounds tested hit in one or more screens of this group. Unless noted, the call rests on the fitted dose curve; in most records, active means well fitted curve in the direction sought with a large enough effect; inconclusive means small, poorly fitted or top-dose-only effect, or another doubt; inactive means no such curve, though single readings can be large; an effect the other way counts as inactive or inconclusive.

SMILES | HT1080-NT tox | HepG2 tox | IL1B secr inh | HT1080 IDH1KD tx | Giardia killer | TGFb SMAD3 inh
CC1CCCCN1C(=O)CSc1nc(C2CC2)nc2ccccc12 (stereo not given) | -28% | -12% | -77* | ? | 2 | -1%
CC(C)CCNC(=O)c1ccc2c(c1)ncn2C1CCCC1 | -1% | -6% | -62* | -8% | 10 | 7%
COc1cccc(CNC(=O)c2ccc3c(c2)N(Cc2ccc(F)cc2Cl)C(=O)c2ccccc2S3)c1 | / | -10% | / | / | -18 | ?
O=C(N/N=C/c1cc([N+](=O)[O-])ccc1O)c1cc(-c2ccccc2)nc2ccccc12 | ? | -1% | 11 | 4.1µM* | -12 | -17%
Nc1c(C(=O)NCCN2CCOCC2)c2nc3ccccc3nc2n1-c1ccc2c(c1)OCO2 | ? | 2% | -59* | -23% | 23 | 1%
O=[N+]([O-])c1ccc2oc(C(O)c3cccc(Cl)c3)cc2c1 (stereo not given) | -29% | -40% | -93* | -19% | -30 | ?
COc1ccc(-c2csc(C(O)c3ccc(F)c(F)c3)n2)cn1 (stereo not given) | -22% | -13% | 20 | 1% | / | 5%
COc1cccc(C(=O)Nc2ccc(-n3nncc3-c3ccccc3)cc2)c1OC | / | 25% | / | / | / | 41%
O=C(N/N=C/c1sc2ccccc2c1O)c1ccccc1 | 8.2µM* | -53% | 51 | 2.6µM* | -12 | -13%
COc1cccc(CNc2nc(NCc3ccccc3)nc3ccsc23)c1 | 21µM* | -48% | -55* | ? | / | ?
O=C(CN1CCOCC1)Nc1cccc(S(=O)(=O)N2CCCCCC2)c1 | 12% | 6% | -1 | 7% | 14 | -5%
CCOCCCNC(=S)N1CCCN(c2nc3cc(C)c(C)cc3cc2C#N)CC1 | -15% | -42% | -5 | -12% | -15 | ?
COc1ccc(-c2csc(NC(=O)CSCc3c(C)noc3C)n2)c(OC)c1 | -1% | -23% | -53* | -19% | 17 | 1%
Cc1ccccc1N1CCN(C(=O)C2CCCCC2)CC1 | -4% | 0% | -12 | -3% | 8 | 14%
O=C(Nc1ccc2nc(-c3ccc4nc[nH]c4c3)[nH]c2c1)c1cccs1 | -20% | -41% | -21 | -27% | 2 | 2%
COc1ccc(-c2nc3ccc(Br)cn3c2Cc2ccccc2)cc1OC | ? | -3% | -11 | ? | / | ?
N#CCc1c(C#N)c(N)nc(N2CCN(S(=O)(=O)c3ccccc3F)CC2)c1C#N | -28% | -27% | 10 | -16% | -2 | 2%
CN(CC(=O)Nc1cccc(F)c1)C(=O)CCN1C(=O)C2CC=CCC2C1=O (stereo not given) | -2% | -6% | 45 | -2% | 9 | 0%
NS(=O)(=O)c1ccc(-c2c(-c3ccccc3)sc3ccccc23)cc1 | 4% | -19% | 6 | 7% | 14 | ?
Cc1cc(C)c(S(=O)(=O)/N=C2/C=C(Sc3ncn[nH]3)C(=O)c3ccccc32)cc1C | 2.9µM* | 1.8µM* | -88* | 4.6µM* | 1 | 0.89µM*
O=Cc1c(-c2ccc(Cl)cc2)oc2ccc(O)cc12 | -3% | 7% | -55* | 1% | 5 | 0%
CC(=O)NNC(=O)c1cc2sccc2s1 | 16% | 14% | 6 | 14% | 26 | 2%
Cc1ccc(C(c2nc3ccccc3[nH]2)n2c(-c3ccccc3)nc3ccccc32)cc1 (stereo not given) | -19% | -61% | -6 | ? | / | 20µM*
COc1ccc(C(=O)/C=C2\Sc3ccccc3N2C)cc1 | -1% | -12% | -2 | -7% | -23 | 9%
CC1(Cc2cc(Cl)ccc2C(F)(F)F)C(=O)Nc2cc(F)ccc21 (stereo not given) | ? | -85% | -10 | ? | / | ?
SMILES | HT1080-NT tox | HepG2 tox | IL1B secr inh | HT1080 IDH1KD tx | Giardia killer | TGFb SMAD3 inh
Cc1ccc(-c2cc(C(F)F)nc(S(C)(=O)=O)n2)cc1 | 23µM* | -188% | -102* | 21µM* | 6 | ?
Clc1ccc2c(NNc3ccccc3Cl)ccnc2c1 | 10% | -21% | 1 | 3% | -12 | 22%
COc1ccc(NC(=O)c2ccc(-c3ccccc3Cl)o2)cc1 | -7% | -17% | -3 | -14% | -2 | -28%
COC(=O)c1ccc(CCc2cc(O)c(Br)cc2O)cc1 | -29% | -29% | -79* | -28% | 11 | ?
O=C(c1ccc(Cl)c(S(=O)(=O)N2CCOCC2)c1)N1CCCCCC1 | 1% | 10% | 27 | 4% | -27 | -1%
Cc1cc(C)cc(NC(=O)C(=O)NCC(c2cccnc2)N2CCN(c3ccccc3)CC2)c1 (stereo not given) | / | 10% | / | / | / | 15%
Cc1ccccc1CSc1nnnn1-c1ccc(C(N)=O)cc1 | -20% | -3% | 100 | -16% | 1 | ?
CC(C)S(=O)(=O)c1oc(-c2ccc(F)cc2)nc1S(=O)(=O)c1ccccc1 | / | 3.2µM* | / | / | / | 1.4µM*
O=C(c1cc([N+](=O)[O-])ccc1Cl)N1CCN(Cc2ccccc2)CC1 | 1% | 14µM* | -53* | -4% | -10 | -5%
O=C(Nc1nc2ccc(F)cc2s1)c1nc(S(=O)(=O)Cc2ccccc2)ncc1Cl | / | -116% | / | / | / | ?
O=C(Nc1nnc(C(F)(F)F)s1)C1COc2ccccc2O1 (stereo not given) | ? | -38% | ? | 23µM* | 20 | ?
O=c1cc(CN2CCN(Cc3ccccc3)CC2)c2cc3c(cc2o1)CCC3 | -2% | -8% | -69* | 2% | -1 | 16%
CCOc1ccccc1N1CC(c2nc3ccccc3n2CCOc2ccccc2OC)CC1=O (stereo not given) | / | -20% | / | / | / | 0%
COc1cc2oc(=O)cc(CN3CCN(c4ccc(Cl)c(Cl)c4)CC3)c2cc1Cl | 2% | -1% | 25 | 10% | / | -2%
COc1ccc(-c2cn[nH]c2-c2ccc(OCc3ccc(F)cc3)cc2O)cc1OC | -28% | -30% | -88* | 18µM* | -20 | 14µM*
